High-throughput results deposited in PubChem BioAssay by Johns Hopkins Ion Channel Center.
Compounds with a hit are over-represented: about 1.6% of the library has one in this group of screens.
KCNQ2 block – KCNQ2 (rat) channel inhibition; O88943; CHO-K1 KCNQ2, FluxOR thallium flux, 20 min; stronger effect = lower value; B-score at 10 µM; 310,000 tested, 1.1% active;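 active means fluorescence ratio B-score at most minus 3 library SDs, with starting brightness B-score within 2 library SDs, cut at about -5.5 in these data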
KCNQ2 pot – enhances the rat KCNQ2 potassium channel; CHO-K1 KCNQ2, FluxOR thallium flux fluorescence; stronger effect = higher value; 310,000 tested, 0.54% active; B-score at 10 µM; O88943; AID 2239;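 active means fluorescence ratio B-score at least 3 SD of library B-scores, with initial fluorescence B-score within 3 of them, cut at about 5.3 in these data; same plate scores as AID 2156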;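 further: B-score of peak minus minimum over baseline fluorescence ratio after K+ and Tl+ stimulus; positive B-score means potentiation of KCNQ2 with more thallium influx and brighter signal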
* = called active by the depositor; i = inactive; nt = no result shown.

SMILES | KCNQ2 block | KCNQ2 pot
COC(=O)c1cc(NC(=O)c2cccc(C(F)(F)F)c2)c(=O)oc1C/C=N/OCc1cccc(Cl)c1Cl | -7.68* | -7.68
CC1CCCC(C)N1C(=O)CSCc1ccc(Cl)cc1 (centres undefined) | -6.33* | -6.33
COc1cc(NS(=O)(=O)c2ccc(NC(=S)Nc3ccccc3)cc2)nc(OC)n1 | i | nt
CCN(CC)S(=O)(=O)c1ccc(N2CCN(C)CC2)c(NC(=O)c2cc(=O)c3ccccc3o2)c1 | i | 0.74
CC12CCC(=O)N1C(C(=O)Nc1cc(C(F)(F)F)ccc1N1CCCCC1)CS2 (centres undefined) | -6.05* | -6.05
COc1ccc(/C=C(/C(=O)Nc2ccccc2C(=O)NC(C)C)c2ccccc2)cc1 | -7.9* | -7.9
O=C(NC(=S)Nc1ccc2oc(=O)ccc2c1)c1cccc(Cl)c1 | i | 0.04
CC1(C)CC(=O)C(C(C2=C(O)CC(C)(C)CC2=O)c2cccnc2)C(=O)C1 (centres undefined) | i | 0.16
COc1ccccc1NC(=O)CNC(=O)Cn1cnc2sc(C)c(C)c2c1=O | i | nt
COc1ccccc1N1CCN(/N=C/c2ccccc2C(=O)O)CC1 | i | nt
COc1ccc(CN2CCN(Cc3c[nH]c4ccccc34)CC2CCO)c(F)c1 (centres undefined) | i | nt
O=C(NN1C(=O)/C(=C/c2cccc(O)c2)SC1=S)c1ccccc1O | -8.27* | -8.27
O=C(COC(=O)CNC(=O)c1ccc(Cl)cc1Cl)NC1CCCCCCC1 | i | 1.63
COc1ccc(CCNc2nc(C)nc3c2oc2ccccc23)cc1OC | -5.63* | -5.63
COc1ccc(Br)cc1S(=O)(=O)N1CCOCC1 | i | 1.96
COc1cc(NC(=O)c2cc(CC(C)C)on2)c(OC)cc1Cl | -7.83* | -7.83
Cc1ccc(S(=O)(=O)N2CCC(=O)N(C(COCc3ccc(C(F)(F)F)cc3)Cc3ccccc3)CC2)cc1 (centres undefined) | -6.07* | -6.07
COC(=O)c1ccccc1S(=O)(=O)N1CCCC(c2nc3c(nnn3Cc3ccc(C)cc3)c(=O)[nH]2)C1 (centres undefined) | i | nt
CCCn1c(=O)c(C(=O)NCc2ccccc2Cl)c(O)c2ccccc21 | i | nt
C/C=C(\C)C(=O)NNC(=O)c1sc(-c2ccccc2)nc1C | i | 0.81
CCOC(=O)/C(=C/Nc1ccc(F)cc1)[N+](=O)[O-] | i | 0.85
CCCCSCCCNC(=O)Nc1ccc(C)c(C)c1 | i | 8.69*
COc1cccc(NC(=O)C2CCC(CNC(=O)[C@@H]3Cc4ccccc4CN3)CC2)c1 (some centres undefined) | i | 0.04
Cc1cc(C)n(-c2ccc(NC(=O)C3CCCCN3C(=O)c3sccc3C)cc2)n1 (centres undefined) | i | 3.16
COC(=O)c1sccc1S(=O)(=O)N1CCCC(N(C)CCc2ccccn2)C1 (centres undefined) | i | 0.78
SMILES | KCNQ2 block | KCNQ2 pot
Cc1ccccc1NC(=O)N1CCNC(=O)C1CC(=O)Nc1cc(Cl)ccc1Cl (centres undefined) | i | 0.47
COc1cccc(CNC(=O)Nc2cccs2)c1 | i | 5.67*
Cc1ccc(C)c(N(CC(=O)NC2CCCC2)C(=O)c2csnn2)c1 | i | 0.63
COc1cccc(CN(C)C(=O)c2cc(S(=O)(=O)N3CCN(c4ccccc4)CC3)ccc2Cl)c1 | -5.57* | -5.57
CCCCS(=O)CC(COc1ccc(Cl)cc1)OC(=O)c1ccccc1 (centres undefined) | -5.84* | -5.84
CC(=O)SC(C[N+](=O)[O-])c1cn(C(C)=O)c2ccccc12 (centres undefined) | -5.57* | -5.57
COc1cc(C(=O)Nc2nc(OC)c(-c3ccccc3)c(OC)n2)cc(OC)c1OC | i | 0.82
CCNC(=O)CSc1nnc(C2CC2)n1-c1ccccc1 | i | nt
CCc1ccc(NC(=O)CSc2nc3ccccc3c(=O)n2CCCN2CCC(C)CC2)cc1 | i | nt
CC(C)=CCc1cc(-c2oc3cc(O)cc(O)c3c(=O)c2O)ccc1O | i | 2.36
CC(C)CN(Cc1cc(=O)oc2cc(-c3ccccc3)c(O)cc12)CC(C)C | -7.5* | -7.5
COc1cc(C2/C(=C(\O)c3ccc4c(c3)OCCO4)C(=O)C(=O)N2c2nnc(C)s2)cc(OC)c1OC (centres undefined) | i | 0.5
CCc1ccc(CNC(=O)CCC(=O)n2ncc3cc(C)ccc32)cc1 | i | 0.55
COc1cccc(-c2nc(CS(=O)(=O)CC(=O)NCCCc3ccccc3)c(C)o2)c1 | i | nt
COc1ccc(/C=C2\SC(=N)N(c3nccs3)C2=O)cc1OC | i | 4.81
Cc1cccc(N2CCN(C(=O)c3ccc(N4CCCC4=O)cc3)CC2C)c1 (centres undefined) | i | 2.33
C[C@]1(C(=O)NCc2cc(F)cc(C(F)(F)F)c2)C=C[C@@H](Cc2ccccc2)N1C(=O)c1ccccc1 | -7.17* | -7.17
CC#CC(=O)N1CCC(CO)(CCc2ccccc2)CC1 | i | nt
CCOc1ccccc1NC(=O)c1cc(-c2cc(OC)c(OC)c(OC)c2)nc2ccccc12 | -6.11* | -6.11
O=C(NC(=S)Nc1nc(-c2ccccc2)cs1)c1cccs1 | i | 7.9*
O=C(c1cc(Cl)nc2ccccc12)N1CCc2ccccc2C1 | i | nt
COc1ccccc1C(=O)NC(CCSC)C(=O)N1CCC(Cc2ccccc2)CC1 (centres undefined) | -7.15* | -7.15
